IMPase Li cell: membrane-permeable IMPase blocker, potentiated with lithium | CHO-M1 cells, IP1 TR-FRET (IP-One), carbachol + lithium | Potency, µM (doses to about 59.4 µM), for inactives: top-dose activity, negative = IMPase inhibition, hits mostly inhibitors | actives 0.35% (n = 210,000) | AID 1457;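 further: IP1 builds up when IMPase is blocked and the TR-FRET signal falls; potency means the concentration at half of the fitted maximal effect; plate controls were basal vehicle for no effect and high inhibitor control for full effect; nearly all actives have a fitted effect of over 50% in size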
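CHO cells stably expressing M1 receptor (2000/well) were cultured 16–30 h, then exposed to compounds with a small lithium addition for 30 min at 37C. IP1 was measured by TR-FRET competition; AC50 from Hill fits.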
IMPase inh: IMPase inhibition in cells; CHO-M1 cells, IP1 accumulation, HTRF TR-FRET ratio; 120,000 tested, under 10 active; inhibition (IP1 accumulation), % at 46.1 µM; P97697; AID 901; active means well fitted curve in the direction sought with a large enough effect in the signal ratio, not every such curve was filed as active; inconclusive means small, poorly fitted or top-dose-only effect, or a change in a side signal; inactive means no such curve, though single readings can be large or run the other way; the % refers to the signal ratio;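 further: cells stimulated with carbachol in lithium chloride buffer; plate controls were DMSO basal wells for no effect and reference inhibitor wells for full effect; higher means more IMPase inhibition seen as more IP1 and lower FRET ratio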
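CHO-M1 cells (CHO stably expressing M1 receptor), compound up to 46 uM final, stimulated with carbachol (50 uM as added) in buffer with 50mM LiCl, pH 7.4, 30 min at 37C. Cytosolic IP1 read by TR-FRET; AC50 from Hill fits.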
HPGD inh: blocks human HPGD enzyme activity; P15428; purified HPGD, NADH fluorescence kinetic, PGE2 substrate; Potency, µM, inactives show at the highest dose activity change, negative = inhibition, most hits filed as inhibitors; actives 4.3% (n = 150,000); active means well fitted inhibition curve with a large enough effect, not every such curve was filed as active; inconclusive means small, poorly fitted or top-dose-only effect, or another doubt; inactive means no such curve, though single readings can be large or run the other way; further: potency means the concentration at half of the fitted maximal effect
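20 nM HPGD preincubated 15 min at room temperature with compound in 50 mM Tris-HCl pH 8, 0.01% Tween 20. Started with 1 mM NAD+ and 30 uM prostaglandin E2; NADH fluorescence (360/450 nm) read 5 times over 30-s intervals, last minus first.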
ALDH1A1 inh: ALDH1A1 (human) enzyme inhibition; Purified ALDH1A1, NADH fluorescence, propionaldehyde substrate; Potency, µM (highest dose often 75.3 µM), without a hit: at the highest dose activity, negative = inhibition, most hits filed as inhibitors; actives 7.3% (n = 220,000); active means well fitted inhibition curve with a large enough effect, not every such curve was filed as active; inconclusive means small, poorly fitted or top-dose-only effect, or another doubt; inactive means no such curve, though single readings can be large or run the other way;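 further: potency means the concentration at half of the fitted maximal effect; plate controls were no enzyme wells and a reference inhibitor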
ALOX12 inhib: inhibitors of human 12-lipoxygenase (ALOX12) | P18054 | purified 12-hLO, xylenol orange hydroperoxide absorbance | Potency, µM (top dose mostly 57.1 µM), for the others: at the highest dose activity change, negative = inhibition, usual class: inhibitors | actives 0.12% (n = 150,000); further: potency means the concentration at half of the fitted maximal effect; nearly all actives have a fitted effect of over 55% in size
Target sequence (P18054 whole entry, looked up): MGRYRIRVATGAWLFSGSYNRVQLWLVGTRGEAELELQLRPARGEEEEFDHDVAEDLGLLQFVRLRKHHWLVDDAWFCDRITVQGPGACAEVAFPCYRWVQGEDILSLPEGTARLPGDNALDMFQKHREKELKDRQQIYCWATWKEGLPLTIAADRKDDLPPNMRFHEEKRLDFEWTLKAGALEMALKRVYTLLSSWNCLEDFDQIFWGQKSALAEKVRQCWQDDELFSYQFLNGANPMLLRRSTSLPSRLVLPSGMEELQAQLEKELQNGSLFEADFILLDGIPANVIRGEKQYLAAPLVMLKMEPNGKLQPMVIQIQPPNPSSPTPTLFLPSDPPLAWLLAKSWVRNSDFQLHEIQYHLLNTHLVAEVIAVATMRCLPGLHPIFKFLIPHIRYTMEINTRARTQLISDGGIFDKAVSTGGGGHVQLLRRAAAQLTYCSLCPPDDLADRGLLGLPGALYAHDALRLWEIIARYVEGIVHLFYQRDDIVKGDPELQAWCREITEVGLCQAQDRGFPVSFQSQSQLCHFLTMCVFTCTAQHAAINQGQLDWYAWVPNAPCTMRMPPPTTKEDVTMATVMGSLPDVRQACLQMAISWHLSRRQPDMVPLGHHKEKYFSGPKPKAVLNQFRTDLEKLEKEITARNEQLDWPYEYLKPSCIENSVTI
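Purified human 12hLO (150 nM), preincubated 15 min with compound, then 40 uM arachidonic acid for 30 min, room temperature, Hepes pH 7.0 with 0.01% Triton X-100. Hydroperoxide detected by ferrous iron/xylenol orange; 573/405 nm absorbance ratio gives reaction progress.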
PNC inhibitor: blocks assembly of the perinucleolar compartment; PC3M PTB-GFP, PNC prevalence imaging, 16 h; hits give low values; activity change (PNC), negative = inhibition, % at 10 µM; actives 3.1% (n = 140,000); AID 2417;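 active means readout at or below -70, meaning at least 70% loss of cells showing the perinucleolar compartment, a nuclear body marking cancer cells; inconclusive means readout between -30 and a set limit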;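 further: plate controls were DMSO wells for no effect and camptothecin positive control wells for full effect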
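PC3M cells stably expressing PTB-GFP, 750–1000 cells/well, treated 16 h at 37 °C with compound (23 nl of library stock), in duplicate. After paraformaldehyde fixation and Hoechst stain, imaged at 20x; PNC prevalence scored by image analysis.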
An asterisk follows results filed as active; u = inconclusive; x = no result given; [ ] = dose if it differs, or a comment. In the library only some 11% were active in any assay of this set; here they are far more common. Unless noted, the call rests on the fitted dose curve; in most records, active means well fitted curve in the direction sought with a large enough effect; inconclusive means small, poorly fitted or top-dose-only effect, or another doubt; inactive means no such curve, though single readings can be large; an effect the other way counts as inactive or inconclusive. Unless noted, on the % scale 0 is the no-effect control and ±100 the full control effect.

SMILES | IMPase Li cell | IMPase inh | HPGD inh | ALDH1A1 inh | ALOX12 inhib | PNC inhibitor
CC(ON1CC1(C(F)(F)F)C(F)(F)F)(C(N)=O)C(N)=O (centres undefined) | -2.2% | x | -4.8% | 8.2% | 0.1% | -92.8*
CC(=O)O/C(=C1/C[C@H]2[C@@H]3CC=C4C[C@@H](OC(C)=O)CC[C@]4(C)[C@@H]3CC[C@]2(C)C1=O)C(F)(F)F | 21.3% | x | -7.2% | u | -9.8%[11.4 µM] | x
C(CCOCC1CO1)COCC1CO1 (centres undefined) | 4.2% | x | -0.9% | -13.7% | 0.3% | x
C=CC(=O)OCC(CO)(COC(=O)C=C)COC(=O)C=C | 3.9% | x | -5.0% | 0.398µM* | 2.3% | x
O=C1NC(=S)N(C2CC2)C(=O)/C1=C/c1ccc2c(c1)CCN2CCCCl | 10.1% | 5.0 | 11.2µM* | 0.891µM* | -18.7% | 56.5
CN1CCC[C@@H]1c1cccnc1.O=C(O)c1ccccc1O.O=C([OH2+])c1ccccc1O.O=C([OH2+])c1ccccc1O.O=C([OH2+])c1ccccc1O.[Cu] | -18.3% | x | u | u | u | x
COC(=O)C1=C(C)OC(N)=C(C#N)C12C(=O)Nc1ccccc12 (centres undefined) | 1.6% | x | x | -0.5% | x | x
CCOC(=O)c1c(C)n(Cc2ccco2)c2ccc(OC)cc12 | -19.5%[38.3 µM] | -1.4 | -7.3% | -8.0% | -13.0% | -2.4
C[C@@H]1O[C@@H](O[C@H]2C[C@@H](O)[C@]3(CO)[C@@H]4[C@@H](O)C[C@]5(C)[C@H](C6=CC(=O)OC6)CC[C@@]5(O)[C@H]4CC[C@@]3(O)C2)[C@H](O)[C@H](O)[C@@H]1O | x | x | x | x | -3.1% | x
O=c1ccc(=O)[nH][nH]1 | -1.9% | x | -2.3% | u | -2.6% | x
CN1CC[C@@]2(c3cccc(O)c3)Cc3nc4ccccc4cc3C[C@H]2C1 | 23.0% | 8.8 | -7.7% | -1.7% | 3.1% | x
O=c1c2ccccc2nc(-c2ccc([N+](=O)[O-])cc2)n1-c1ccccc1 | 21.4% | 6.5 | -14.5% | 3.16µM* | -5.8% | -7.4
NNC(=O)c1nn(-c2ccccc2)cc1O | 6.0% | x | x | u | x | x
O=C(CCl)c1ccccc1 | 22.9% | x | -7.3% | 0.0794µM* | -2.6% | x
CCCC1=C(C(=O)OCC)C2(C(=O)Nc3ccccc32)C(C#N)=C(N)O1 (centres undefined) | 3.3%[38.3 µM] | 6.9 | -4.2% | 11.2µM* | -12.3% | 0.3
CCCCC1C(=O)NC(=S)NC1=O | 7.0% | -8.3 | 12.6µM* | 31.6µM* | -0.1% | -14.6
CC(O)(CS(=O)(=O)c1ccccc1)C(=O)Nc1cccc(C(F)(F)F)c1 (centres undefined) | -4.8%[38.3 µM] | -7.0 | 0.0018µM* | 25.0% | 2.7% | 17.3
Cc1ccccc1-n1c(-c2ccco2)nc2ccccc2c1=O | 2.6% | -11.1 | -12.1% | -9.9% | 1.6% | 194.1
O=C1C(Cl)=C(N2CCCCCC2)C(=O)N1c1ccccc1 | 36.9%[38.3 µM] | 9.7 | 15.8µM* | u | -23.2% | u
C=CCN1C(=O)/C(=C/c2ccc3c(c2)CCCN3CCC)C(=O)NC1=S | 3.9% | -1.0 | 14.1µM* | 1.26µM* | -17.5% | 12.1
CN(C)c1ncc(/C=C2/C(=O)NC(=S)N(C3CCCCC3)C2=O)cn1 | 7.6% | x | x | u | x | x
CC(=O)OC[C@H](N)C(=O)c1ccccc1 | u | x | -2.3% | u | 0.1%[0.00818 µM] | x
c1ccc(CN2CCC3(CCc4ccccc43)CC2)cc1 | 21.8% | 12.1 | 0.1% | 11.2% | -1.3% | x
COC(=O)CCCc1[se]c2ccccc2c1I | 20.4% | x | 22.4µM* | 31.6µM* | 0.3%[0.00818 µM] | x
COCCOC(=O)C1=C(N)OC(C)=C(C(=O)OC)C12C(=O)Nc1ccccc12 (centres undefined) | 1.6%[38.3 µM] | -1.1 | -5.6% | 6.8% | -0.8% | -6.5
SMILES | IMPase Li cell | IMPase inh | HPGD inh | ALDH1A1 inh | ALOX12 inhib | PNC inhibitor
Cc1ccc(S(=O)(=O)CC(C)(O)C(=O)Nc2cccc(C(F)(F)F)c2)cc1 (centres undefined) | -13.5%[38.3 µM] | 1.2 | -3.3% | 4.5% | -4.1% | 8.0
[O-][Cl+2]([O-])O | -3.9% | x | -7.3% | u | 1.8% | x
O=c1c2ccccc2nc(-c2ccco2)n1-c1ccncc1 | -23.2%[38.3 µM] | 2.4 | -16.1% | 28.2µM* | -0.7% | -6.4
Cc1ccccc1-n1c(-c2ccc([N+](=O)[O-])cc2)nc2ccccc2c1=O | 19.0% | 13.4 | -2.4% | 7.94µM* | -1.0% | -17.5
Cc1cccc(-n2c(-c3ccc([N+](=O)[O-])cc3)nc3ccccc3c2=O)c1 | 20.0% | 3.7 | -9.0% | u | -2.1% | 13.4
CCN1C(=O)/C(=C\c2ccc([N+](=O)[O-])s2)C(=O)NC1=S | -7.3% | x | x | 27.0% | x | x
CCC(C)N1C(=O)/C(=C\c2ccc(N3CCCCCC3)cc2)C(=O)NC1=S (centres undefined) | -2.0% | x | 20µM* | 0.126µM* | -7.7% | -11.6
COc1ccc(-c2nc3ccccc3c(=O)n2-c2ccc(OC)cc2)cc1 | 15.4% | x | x | 11.2µM* | x | x
COC(=O)CC1=C(C(=O)OC)C2(C(=O)Nc3c(C)cccc32)C(C#N)=C(N)O1 (centres undefined) | 19.7%[38.3 µM] | 1.2 | -12.9% | 10µM* | 14.1% | 20.1
COC(=O)c1c(C)n(Cc2ccco2)c2ccc(O)cc12 | 30.1%[38.3 µM] | 8.8 | -23.6% | 20µM* | -10.7% | 0.1
Nc1ncnc2c1ncn2[C@@H]1O[C@@H](COP(=O)(O)CP(=O)(O)OP(=O)(O)O)[C@H](O)[C@@H]1O | x | -12.1 | x | x | -3.2% | x
CCN1C(=O)/C(=C/c2ccc3c(c2)CCN3CCCCl)C(=O)NC1=S | 49.7% | x | 7.94µM* | 0.199µM* | -27.8% | -99.4*
O=C(Oc1c(Br)cc(Br)c2cccnc12)N1CCCCC1 | 12.6µM* | x | x | u | x | x
C[n+]1c(/C=C\c2ccc(O)c3ncccc23)[se]c2ccccc21 | 20.4% | x | -11.2% | -7.4%[13.5 µM] | -19.9%[11.4 µM] | x
O=C(Oc1c(Cl)cc(Cl)c2ccccc12)N1CCCCC1 | 23.0%[38.3 µM] | 3.6 | -2.2% | -3.0% | -22.1% | u
CC(=O)[O-].CC(=O)[O-].O.O.O.[Pb+2] | 10.8% | x | 0.4% | 15µM* | -3.5% | x
O=Cc1cn(Cc2cccc(F)c2)c2ccccc12 | 7.7% | x | -4.1% | 0.562µM* | -2.4% | 6.4
Cc1onc(-c2ccccc2)c1C(=O)NC1C(=O)N2C(C(=O)O)C(C)(C)S[C@@H]12 (some centres undefined) | 5.6% | x | -6.5% | -10.7% | -0.1% | x
CNc1ccc2oc(C[C@@H]3OC4(CC[C@@H]3C)O[C@H]([C@@H](C)C(=O)c3ccc[nH]3)[C@H](C)C[C@H]4C)nc2c1C(=O)O (some centres undefined) | -6.0% | x | x | u | x | x
O=C(O)C(C(=O)O)P(=S)(S)c1ccccc1 (centres undefined) | -8.9% | x | -0.8% | 8.3%[13.5 µM] | -1.6%[11.4 µM] | x
